Results as given in the supplement of paper PMC4466140.

What follows are binders tested against AgAbp1 (assay: SPOT peptide array binding signal intensity (averaged, normalized) (arbitrary units (background-subtracted, floor 0; scale differs between SH3 domains)); higher = stronger binding of the SH3 domain to the peptide).
Summary of the method: (§1)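 SH3 domains from four yeast species were expressed as GST fusions in E. coli BL21(DE3) and purified on glutathione Sepharose. Each was incubated at 10 μg/ml overnight at 4°C in TBS-based blocking buffer on cellulose membranes bearing synthetic 15-mer peptides, in which serines replaced cysteines. Bound protein was detected with anti-GST antibody, an HRP anti-mouse secondary and luminol, then imaged and quantified with Genespotter. The binding signal is the normalized, background-subtracted spot intensity averaged over replicates, in arbitrary units that are not the same from one domain to another.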

Row | Binder | SPOT peptide array binding signal intensity
1 | DFTLPPPPPPPGLDE | 5

Each binder was assayed against AgBbc1 in the same assay as above.
Summary of the method: as §1

Row | Binder | SPOT peptide array binding signal intensity
2 | DFTLPPPPPPPGLDE | ≤ 0

Each binder was assayed against AgBem1-D1 in the same assay as above.
Summary of the method: as §1

Row | Binder | SPOT peptide array binding signal intensity
3 | DFTLPPPPPPPGLDE | ≤ 0

These binders were tested against AgBzz1-D1 in the same assay as above.
Summary of the method: as §1

Row | Binder | SPOT peptide array binding signal intensity
4 | DFTLPPPPPPPGLDE | ≤ 0

The binders below were run against AgBzz1-D2 in the same assay as above.
Summary of the method: as §1

Row | Binder | SPOT peptide array binding signal intensity
5 | DFTLPPPPPPPGLDE | ≤ 0

What follows are binders tested against AgCyk3 in the same assay as above.
Summary of the method: as §1

Row | Binder | SPOT peptide array binding signal intensity
6 | DFTLPPPPPPPGLDE | ≤ 0

These binders were tested against AgFus1 in the same assay as above.
Summary of the method: as §1

Row | Binder | SPOT peptide array binding signal intensity
7 | DFTLPPPPPPPGLDE | ≤ 0

Each binder was assayed against AgHof1 in the same assay as above.
Summary of the method: as §1

Row | Binder | SPOT peptide array binding signal intensity
8 | DFTLPPPPPPPGLDE | 57.5

What follows are binders tested against AgHse1 in the same assay as above.
Summary of the method: as §1

Row | Binder | SPOT peptide array binding signal intensity
9 | DFTLPPPPPPPGLDE | ≤ 0

The binders below were run against AgLsb1 in the same assay as above.
Summary of the method: as §1

Row | Binder | SPOT peptide array binding signal intensity
10 | DFTLPPPPPPPGLDE | 2

These binders were tested against AgLsb4 in the same assay as above.
Summary of the method: as §1

Row | Binder | SPOT peptide array binding signal intensity
11 | DFTLPPPPPPPGLDE | ≤ 0

Each binder was assayed against AgMyo5 in the same assay as above.
Summary of the method: as §1

Row | Binder | SPOT peptide array binding signal intensity
12 | DFTLPPPPPPPGLDE | 1550

The binders below were run against AgNbp2 in the same assay as above.
Summary of the method: as §1

Row | Binder | SPOT peptide array binding signal intensity
13 | DFTLPPPPPPPGLDE | 32.5

Each binder was assayed against AgRvs167 in the same assay as above.
Summary of the method: as §1

Row | Binder | SPOT peptide array binding signal intensity
14 | DFTLPPPPPPPGLDE | 1.67

What follows are binders tested against AgSho1 in the same assay as above.
Summary of the method: as §1

Row | Binder | SPOT peptide array binding signal intensity
15 | DFTLPPPPPPPGLDE | 2

The binders below were run against AgSla1-D1-D2 in the same assay as above.
Summary of the method: as §1

Row | Binder | SPOT peptide array binding signal intensity
16 | DFTLPPPPPPPGLDE | 1

These binders were tested against AgSla1-D3 in the same assay as above.
Summary of the method: as §1

Row | Binder | SPOT peptide array binding signal intensity
17 | DFTLPPPPPPPGLDE | 0.5

What follows are binders tested against CaAbp1-D1 in the same assay as above.
Summary of the method: as §1

Row | Binder | SPOT peptide array binding signal intensity
18 | DFTLPPPPPPPGLDE | ≤ 0

What follows are binders tested against CaAbp1-D2 in the same assay as above.
Summary of the method: as §1

Row | Binder | SPOT peptide array binding signal intensity
19 | DFTLPPPPPPPGLDE | ≤ 0

These binders were tested against CaBbc1 in the same assay as above.
Summary of the method: as §1

Row | Binder | SPOT peptide array binding signal intensity
20 | DFTLPPPPPPPGLDE | ≤ 0

Each binder was assayed against CaBem1-D1 in the same assay as above.
Summary of the method: as §1

Row | Binder | SPOT peptide array binding signal intensity
21 | DFTLPPPPPPPGLDE | 0.5

The binders below were run against CaBzz1-D1 in the same assay as above.
Summary of the method: as §1

Row | Binder | SPOT peptide array binding signal intensity
22 | DFTLPPPPPPPGLDE | 136

These binders were tested against CaBzz1-D2 in the same assay as above.
Summary of the method: as §1

Row | Binder | SPOT peptide array binding signal intensity
23 | DFTLPPPPPPPGLDE | 5.5

Each binder was assayed against CaCyk3 in the same assay as above.
Summary of the method: as §1

Row | Binder | SPOT peptide array binding signal intensity
24 | DFTLPPPPPPPGLDE | ≤ 0

These binders were tested against CaFus1 in the same assay as above.
Summary of the method: as §1

Row | Binder | SPOT peptide array binding signal intensity
25 | DFTLPPPPPPPGLDE | ≤ 0

The binders below were run against CaHof1 in the same assay as above.
Summary of the method: as §1

Row | Binder | SPOT peptide array binding signal intensity
26 | DFTLPPPPPPPGLDE | ≤ 0

What follows are binders tested against CaHse1 in the same assay as above.
Summary of the method: as §1

Row | Binder | SPOT peptide array binding signal intensity
27 | DFTLPPPPPPPGLDE | ≤ 0

The binders below were run against CaLsb1 in the same assay as above.
Summary of the method: as §1

Row | Binder | SPOT peptide array binding signal intensity
28 | DFTLPPPPPPPGLDE | 0.5

What follows are binders tested against CaLsb4 in the same assay as above.
Summary of the method: as §1

Row | Binder | SPOT peptide array binding signal intensity
29 | DFTLPPPPPPPGLDE | ≤ 0

Each binder was assayed against CaMyo5 in the same assay as above.
Summary of the method: as §1

Row | Binder | SPOT peptide array binding signal intensity
30 | DFTLPPPPPPPGLDE | 8

These binders were tested against CaNbp2 in the same assay as above.
Summary of the method: as §1

Row | Binder | SPOT peptide array binding signal intensity
31 | DFTLPPPPPPPGLDE | 20

These binders were tested against CaRvs167 in the same assay as above.
Summary of the method: as §1

Row | Binder | SPOT peptide array binding signal intensity
32 | DFTLPPPPPPPGLDE | ≤ 0

What follows are binders tested against CaRvs167-3 in the same assay as above.
Summary of the method: as §1

Row | Binder | SPOT peptide array binding signal intensity
33 | DFTLPPPPPPPGLDE | ≤ 0

These binders were tested against CaSho1 in the same assay as above.
Summary of the method: as §1

Row | Binder | SPOT peptide array binding signal intensity
34 | DFTLPPPPPPPGLDE | ≤ 0

The binders below were run against CaSla1-D1-D2 in the same assay as above.
Summary of the method: as §1

Row | Binder | SPOT peptide array binding signal intensity
35 | DFTLPPPPPPPGLDE | ≤ 0

The binders below were run against CaSla1-D3 in the same assay as above.
Summary of the method: as §1

Row | Binder | SPOT peptide array binding signal intensity
36 | DFTLPPPPPPPGLDE | ≤ 0

The binders below were run against ScAbp1 in the same assay as above.
Summary of the method: as §1

Row | Binder | SPOT peptide array binding signal intensity
37 | DFTLPPPPPPPGLDE | ≤ 0
